Screening results as filed in PubChem BioAssay.
FMDV inh – antivirals against foot and mouth disease virus; FMDV antiviral cell-based qHTS; Potency, µM (titrated, usually from 57.9 µM), for the others: at the highest dose activity change, negative = inhibition, hits mostly inhibitors; 1.2% of 410,000 active; AID 1159524; calls by dose curve; tested in HEK293T cells; also: read-out not given here; nearly all actives have a fitted effect of over 45% in size
Sm TGR block – blocks Schistosoma mansoni thioredoxin glutathione reductase. Q962Y6. purified TGR, DTNB reduction, TNB absorbance 405 nm. Potency, µM (titrated, usually from 114 µM), for inactives: at the top dose activity change, negative = inhibition, actives largely listed as inhibitors. AID 485364. 3% of 360,000 active; active = well fitted inhibition curve with a large enough effect; inconclusive = small, poorly fitted or top-dose-only effect; inactive = no such curve, though single readings can be large or run the other way; also: nearly all actives have a fitted effect of over 60% in size
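TGR 20 nM + NADPH 100 uM (dispensed conc.), cpd preinc 15 min RT; start with NADPH (500 uM addition) then DTNB (15 mM addition). Kinetic TNB absorbance, 405 nm filter. Four-parameter Hill fit across titration.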
LASV entry inh – blocks Lassa virus binding to or entry into cells; Potency, µM (highest dose often 37.9 µM), for inactives: top-dose activity change, negative = inhibition, most hits filed as inhibitors; 1.2% of 300,000 active; AID 540256; Lassa virus pseudotype entry inhibition, cell reporter; calls by dose curve; tested in HEK293 cells; also: nearly all actives have a fitted effect of over 50% in size
Vaccinia Venus – vaccinia inhibition (Venus reporter); Vaccinia virus Venus reporter expression, fluorescence; 0.46% of 330,000 active; Potency, µM (series often up to 36.5 µM), without a hit: top-dose activity change, negative = inhibition, hits mostly inhibitors; calls by dose curve; tested in A549 cells; also: nearly all actives have a fitted effect of over 30% in size
VACV mCherry inh – inhibitors of vaccinia virus infection (mCherry reporter signal). Vaccinia virus mCherry reporter infection, fluorescence. Potency, µM (top dose mostly 36.5 µM), without a hit: at the top dose activity change, negative = inhibition, actives largely listed as inhibitors. 0.63% of 310,000 active; calls by dose curve; tested in A549 cells; also: nearly all actives have a fitted effect of over 35% in size
Marburg entry inh – blocks Marburg virus binding to or entry into cells; Potency, µM (titrated, usually from 37.8 µM), inactives show at the top dose activity change, negative = inhibition, actives largely listed as inhibitors; Marburg virus pseudotyped entry inhibition, cell reporter; 1.8% of 300,000 active; calls by dose curve; tested in HEK293 cells
* hit, by the source's call; i = inactive; ? = inconclusive; · = no result shown; [ ] = another dose, or the depositor's remark. Rows were chosen to be rich in hits. Some 5.4% of all compounds tested hit in one or more screens of this group. % is scaled to controls: 0 for no effect and ±100 for the full control effect; potency is read from the fitted curve at half-maximal effect.

SMILES | FMDV inh | Sm TGR block | LASV entry inh | Vaccinia Venus | VACV mCherry inh | Marburg entry inh
COc1cc2c(cc1NC(=O)c1ccccc1-c1ccccc1C(=O)O)-c1ccccc1C2 | -5% | · | · | -18% | i | ·
O=C(c1cnc(N2CCOCC2)c2ccccc12)N1CCN(c2ccc(F)cc2)CC1 | -8% | 6% | -7%[46.1 µM] | -17% | -22% | ·
Cc1ccc2c(C(=O)CN3CCOCC3)c(C)[nH]c2c1 | 21% | ? | -2% | -12% | -3% | 11%[46.1 µM]
COc1ccc(-c2cc(C(=O)N/N=C/c3sccc3C)c3ccccc3n2)c(OC)c1 | -8% | 4% | 3.2µM* | -20% | 28µM* | 5µM*
CCCn1c(CCC(=O)O)ccc1-c1ccccc1 | -5% | -30% | -4% | -5% | i | -8%[46.1 µM]
CC(C)c1nc(CNC(=O)CC2C(=O)NCCN2Cc2ccc(F)cc2Cl)cs1 (configuration not stated) | -21% | ? | -4%[46.1 µM] | -10% | -18% | -6%[46.1 µM]
Nc1c(C(=O)N/N=C/c2cccnc2)oc2nc(-c3ccco3)cc(-c3ccco3)c12 | -6% | 13µM* | ? | 130% | -11% | ?
COc1cc(C2CC(=O)N3CN(c4ccccc4C)CSC3=C2C#N)cc(OC)c1OC (configuration not stated) | · | ? | · | · | · | -1%
Cc1nc(C)n(CC(=O)N2CCOc3ccc(CN4CCN(C)C[C@@H]4c4ccccc4)cc3C2)n1 | -15% | · | · | -10% | -4% | ·
Cc1ccc(NC(=O)c2cc(-c3ccco3)nc3ccccc23)cc1S(=O)(=O)N1CCOCC1 | -21% | 45µM* | -22% | 6% | -7% | ?
CC(=O)c1cc(NC(=O)c2ccc(C)cc2)c(=O)oc1C | 14% | 40µM* | 27% | -3% | i | ?
O=C(/C=C\Nc1ccc2c(c1)OCO2)c1cccs1 | 10µM* | 3% | ? | -16% | -20% | ?
CCOC(=O)c1sc2ncnc(N3CCN(C(=O)OCC)CC3)c2c1C | 16µM* | 7% | ? | -18% | · | -16%
CS(=O)(=O)c1ccc(C(=O)OC2CCOC2=O)cc1[N+](=O)[O-] (configuration not stated) | 5% | 2.8µM* | 4%[46.1 µM] | -2% | -28% | -4%[46.1 µM]
COc1cccc(-c2nc(CS(=O)CC(=O)NC3CC3)c(C)o2)c1 (configuration not stated) | 4% | ? | · | -7% | 14% | ·
O=C1/C(=C/c2ccccn2)SC(=S)N1NS(=O)(=O)c1ccccc1 | 15% | 45µM* | · | -8% | -2% | ·
CCOC(=O)c1sc(/S(C)=N\S(=O)(=O)c2cccc(Cl)c2)c2c1CCC=C2 (configuration not stated) | -7% | 2.8µM* | · | · | · | ·
COc1ccc(Cl)cc1-c1cc2c(c(OC)c1)OCCN(Cc1cccn1-c1nccs1)C2 | 1% | · | · | -4% | -12% | ·
COc1ccc(/C=C/C2=CC(C)(C)NC(=S)N2)cc1 | -25% | 2.5µM* | ? | -9% | -17% | -25%[46.1 µM]
Cc1cccc(N2CCN(c3ncnc4c3nc3n4CCCCC3)CC2)c1C | -14% | 3% | -16%[46.1 µM] | -11% | -13% | ·
C(=C\c1ccnc2ccccc12)/c1ccc(N2CCNCC2)cc1 | · | · | · | -17% | ? | ·
NC(=O)C1CCN(C2CC(=O)N(Cc3ccc(N4CCCC4=O)cc3)C2=O)CC1 (configuration not stated) | 22% | 35µM* | ? | -1% | -14% | 3%
Cc1cccc(NC(=S)NCCC(C)C)c1 | 113% | 0% | ? | -5% | -14% | 1.5µM*
COC(=O)c1[nH]c2ccc(C)cc2c1NC(=O)CCN1CCN(C2CCCCC2)CC1 | · | 5% | · | · | · | -1%
O=C1CC(Nc2ccc3ccccc3c2)C(=O)N1Cc1ccccc1 (configuration not stated) | -20% | -31% | ? | · | · | ?
SMILES | FMDV inh | Sm TGR block | LASV entry inh | Vaccinia Venus | VACV mCherry inh | Marburg entry inh
CCOc1ccccc1NC(=S)NC(=O)C1CCCCC1 | -22% | 8.9µM* | ? | -5% | -8% | -29%[46.1 µM]
Cc1ccc2cc(CN(Cc3nnnn3C3CCCC3)C3CCCCC3)c(=O)[nH]c2c1C | · | 4% | 18% | 0% | ? | -25%
Cc1sc2ncnc(N3CCC(C(=O)NCC(=O)Nc4ccc(F)c(F)c4)CC3)c2c1C | ? | -10% | ? | ? | ? | ?
CCOc1ccc(C(=O)C2CCN(CC(=O)Nc3ccccc3N3CCOCC3)CC2)cc1 | -22% | -23% | 18µM* | ? | -18% | ?
CSc1nccc(-c2cc(Cl)c3c(c2)CC(CNC(=O)c2ccc(C)nc2)O3)n1 (configuration not stated) | -20% | · | · | 0% | i | ·
Cc1cc(C)c(NC(=O)Cn2c(=O)nc(-c3ccccc3)c3cc(Cl)ccc32)c(C)c1 | -1% | -1% | 7%[46.1 µM] | -6% | -15% | ·
CCOc1ccc(S(=O)(=O)NCCC(=O)NCCc2ccc(OCC)c(OCC)c2)cc1 | -17% | 3.2µM* | ? | -26% | -13% | 10%
Cc1cc(C)c(C)c(S(=O)(=O)N2CCN(c3ncnc4ccccc34)CC2)c1C | 16µM* | -1% | · | · | · | ·
CC1(C)Cc2c(C#N)c(NCCN3CCOCC3)nc(-c3ccco3)c2CO1 | -2% | 35µM* | -21% | · | · | -5%
CCOc1ccc(OCc2cccc(C(=O)O)c2)cc1 | 0.89µM* | -6% | ? | -10% | -20% | ?
COc1ccc(-c2nc(CSCC(=O)NCc3ccc4c(c3)OCO4)c(C)o2)cc1OC | -25% | ? | -4% | -3% | 14% | ?
O=C(Cn1ncn2c(cc3ccccc32)c1=O)NCc1ccco1 | · | 32µM* | -11% | -7% | i | 7%
COc1ccc(CCN2CCC(CNC(=O)c3cnn(-c4ccc(C)cc4)c3C3CCN(C(=O)OC(C)(C)C)CC3)CC2)cc1 | -4% | -4% | ? | 11µM* | ? | ·
CCC(=Nc1ccc(OC)cc1OC)c1c(O)n(C)c(=O)n(C)c1=O | 32µM* | -1% | -17% | -11% | -14% | ?
Cc1sc(N/N=C/C=C/c2ccccc2)nc1-c1ccccc1 | -1% | -2% | ? | ? | 3.5µM* | 11%
Cc1nn(-c2ccccn2)c2c1-c1nc(N)sc1CC2 | · | · | · | 2% | 20% | ·
CCc1ccc(CN(C)Cc2nc(Cc3ccc(OC)c(OC)c3)no2)nc1 | ? | 32µM* | -21% | 0% | i | 15%[46.1 µM]
O=C(C1=C[C@H](c2ccccc2)C[C@H](OCc2ccc(CO)cc2)O1)N1CCCCCCC1 | · | 1% | · | · | · | ·
Cc1ccc(/C=C(\C#N)c2nn(-c3ccccc3)c(N)c2C#N)cc1 | -28% | 3% | ? | ? | 10µM* | -6%
COc1ccccc1N1CCN(C2CC(=O)N(c3ccccc3)C2=O)CC1 (configuration not stated) | -4% | ? | · | · | · | ·
COc1cc(C(=O)OCCNC(=O)c2cccnc2)cc(OC)c1OC | -19% | · | -25% | -6% | -15% | ?
CCOc1ccc2nc(N3CCN(C(=O)c4ccco4)CC3)sc2c1 | 5% | -2% | 0%[46.1 µM] | -19% | -14% | ·
CCN(CC)C(=O)OCCc1cc2ccccc2c(=O)o1 | 9% | 3.2µM* | · | -13% | -24% | ·
Cc1ccc(OCCNC(=O)c2cccc(S(=O)(=O)NCc3ccccc3)c2)cc1 | 17% | -12% | ? | ? | -30% | 6.3µM*
Cc1ccc(C(=O)N/C(=C\c2ccc(-c3cc(Cl)ccc3Cl)o2)C(=O)NCc2cccnc2)cc1 | -5% | -4% | 11µM* | ? | · | ?
